# From PubChem
# In the library only some 7.3% were active in any assay of this set; here they are far more common.
# FLuc modulator = qHTS profiling assay for firefly luciferase inhibitor/activator using purifed enzyme and Km concentrations of substrates (counterscreen for miR-21 project). 360,000 compounds, 6.9% hits. Potency, µM (highest dose often 57.5 µM), for inactives: top-dose activity change, negative = inhibition, most hits filed as inhibitors. Luciferin 4-monooxygenase (Photinus pyralis), P08659. AID 588342, 2011. purified FLuc, Km substrates, luminescence inhibition;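 also: plate controls were vehicle for no effect and reference inhibitor for full effect; nearly all actives have a fitted effect of over 55% in size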
# Target sequence (P08659 whole entry, looked up): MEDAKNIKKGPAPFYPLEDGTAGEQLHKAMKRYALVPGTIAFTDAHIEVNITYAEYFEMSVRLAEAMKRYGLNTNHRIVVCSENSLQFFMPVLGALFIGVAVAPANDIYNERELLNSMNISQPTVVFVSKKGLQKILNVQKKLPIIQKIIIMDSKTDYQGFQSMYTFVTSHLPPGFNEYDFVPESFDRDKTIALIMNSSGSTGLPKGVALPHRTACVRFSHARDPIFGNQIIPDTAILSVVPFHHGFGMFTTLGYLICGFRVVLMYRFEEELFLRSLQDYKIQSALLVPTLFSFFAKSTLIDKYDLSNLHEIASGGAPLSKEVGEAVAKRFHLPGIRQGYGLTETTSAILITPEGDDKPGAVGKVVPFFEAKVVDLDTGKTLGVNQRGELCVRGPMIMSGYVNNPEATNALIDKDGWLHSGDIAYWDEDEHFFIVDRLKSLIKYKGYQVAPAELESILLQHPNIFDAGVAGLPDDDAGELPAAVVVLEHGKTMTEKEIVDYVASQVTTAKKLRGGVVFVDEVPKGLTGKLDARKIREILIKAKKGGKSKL
#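 Purified P. pyralis luciferase, 10 nM final, with Km-level 10 uM D-luciferin and 10 uM ATP in 50 mM Tris acetate pH 7.5, 10 mM Mg acetate, 0.01% Tween-20, 0.05% BSA; 6-point qHTS titration about 60 µM downward; luminescence read.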
# ELG1 genotoxic = qHTS screen for small molecules that induce genotoxicity in human embryonic kidney (HEK293T) cells expressing luciferase-tagged ELG1 | 330,000 compounds, 1.3% hits | AID 504466, 2011 | HEK293T ELG1-luciferase reporter, luminescence, 16 h | Potency, µM (top dose mostly 46 µM), for inactives: at the top dose activity change, positive = activation, usual class: activators; also: % of control where 0% means no effect; nearly all actives have a fitted effect of over 60% in size
#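 HEK293T cells expressing luciferase-tagged ELG1 were treated with compound or DMSO for 16 hr at 37°C. Luciferase activity was then read after 30 min with ONE-Glo at room temperature; rising signal flags genetic stress.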
# uPA surface inh = qHTS for Inhibitors of Cell Surface uPA Generation | cell surface uPA generation assay, qHTS | Potency, µM (top dose mostly 38.3 µM), for the others: top-dose activity change, negative = inhibition, hits mostly inhibitors | 330,000 compounds, 0.31% hits | AID 540303, 2011; active = well fitted inhibition curve with a large enough effect; inconclusive = small, poorly fitted or top-dose-only effect; inactive = no such curve, though single readings can be large or run the other way; tested in mouse RAW 264.7 cells; also: % is scaled to controls: 0 for no effect and ±100 for the full control effect; nearly all actives have a fitted effect of over 55% in size
# NPC1 promoter act = qHTS Assay for NPC1 Promoter Activators; Huh7 NPC1 promoter luciferase reporter, 24 h; Potency, µM (doses to about 9.22 µM), without a hit: top-dose activation, most hits filed as activators; 320,000 compounds, 2.4% hits; also: % of control where 0% means no effect; nearly all actives have a fitted effect of over 60% in size
#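 Luminescence from an NPC1 promoter-driven luciferase reporter in stably transfected Huh7 cells was measured after 24 h compound treatment at 37 °C, followed by 10 min ambient incubation with luciferase detection reagent.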
# SMN2 splice enh = qHTS Assay for Enhancers of SMN2 Splice Variant Expression; HEK293 SMN2-luciferase splicing reporter, luminescence, 30-36 h; Potency, µM (titrated, usually from 46.1 µM), for inactives: at the top dose activity change, positive = activation, most hits filed as activators; 210,000 compounds, 2.8% hits; AID 1458, 2008; also: % of control where 0% means no effect; nearly all actives have a fitted effect of over 55% in size
#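 HEK293 cells carry an SMN2 minigene-luciferase reporter in which exon 7 inclusion puts luciferase in frame. Cells were seeded at 2000 cells/well, attached for 10-12 hours, then exposed to compounds for 30-36 hours at 37C before ONE-Glo luminescence.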
# Rab9 prom act = qHTS Assay for Rab9 Promoter Activators. Huh7 Rab9 promoter-luciferase reporter, luminescence, 24 h. 320,000 compounds, 2.8% hits. Potency, µM (doses to about 9.22 µM), for the others: top-dose activation, negative = inhibition, hits mostly activators; also: % of control where 0% means no effect; nearly all actives have a fitted effect of over 60% in size
#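 Luciferase signal after 10 min detection reagent at ambient indicates Rab9 promoter upregulation; stably transfected Huh7 cells were treated 24 h with compound in DMSO at 37 °C, 5% CO2.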
# * hit, by the source's call; ? = inconclusive; · = no result given; [ ] = remark or other dose. Unless noted, calls follow the shape of the dose curve; as a rule, active = well fitted curve in the direction sought with a large enough effect; inconclusive = small, poorly fitted or top-dose-only effect, or another doubt; inactive = no such curve, though single readings can be large; an effect the other way counts as inactive or inconclusive. Potency is read from the fitted curve at half-maximal effect.
SMILES,FLuc modulator,ELG1 genotoxic,uPA surface inh,NPC1 promoter act,SMN2 splice enh,Rab9 prom act
Cc1cc(OC(C)C(=O)N(Cc2ccco2)C2CCS(=O)(=O)C2)cc(C)c1Cl (stereo not drawn),1%,3%,-21%,0%,·,-4%
CCOC(=O)C1CCN(C(=O)c2cc3cc4ccc(OC)cc4nc3o2)CC1,?,?,0%,0.63µM*,·,0.89µM*
COc1ccc(CNC(=O)c2noc3c2CCCCC3)cc1,?,15%,·,27%,-11%,?
CC(C)Oc1cc(O)c2c(=O)c(-c3ccc(O)cc3)coc2c1,5.4µM*,16µM*,?,0.89µM*,7.1µM*,1.4µM*
CCc1cccc(C)c1NC(=O)CCS(=O)(=O)c1cc(Br)cc2c1N(C(=O)C1CC1)CC2,-13%,·,·,·,-6%,·
Cc1cc2nc3s/c(=C/c4ccc(-c5ccccc5C(=O)O)o4)c(=O)n3c2cc1C,4.8µM*,5%,-3%,15%,·,11%
COc1ccc(C(CC(=O)Nc2nccs2)C(C)C)cc1 (stereo not drawn),-1%,-10%,-8%,-2%,·,-2%
Cc1ccc(/C=C/c2nnc(-c3cccs3)o2)cc1,1.7µM*,?,?,0.35µM*,10µM*,0.89µM*
CC(C)(C)OC(=O)NCCCCC1=CC2=CC(=O)C(C)(OC(=O)CCc3ccccc3)C(=O)C2=CO1 (stereo not drawn),·,·,·,·,2%,·
CCc1ccc(NC(=O)CCn2cnc3ccccc3c2=O)cc1,-14%,·,·,·,·,·
O=C(Nc1ccc(N2CCCC2)cc1)C(c1ccccc1)c1ccccc1,3%,3%,1%,-2%,-13%,-4%
O=C(NC(N1CCOCC1)C(Cl)(Cl)Cl)c1ccco1 (stereo not drawn),8.5µM*,16µM*,5%,?,·,?
CC(C)Cn1nnnc1S(=O)(=O)CCc1ccccc1,·,·,·,·,18%,·
CSc1ccc(C2NN=C(c3ccccc3)S2)cc1 (stereo not drawn),·,·,-11%,·,·,·
COc1ccc2[nH]c3c(c2c1)CCN1C(=O)C(CC(=O)NCc2cccc(C(F)(F)F)c2)C[C@H](C(=O)N2CCCCC2)[C@@]31CCc1ccccc1 (stereo partly drawn),·,-3%,23%,·,·,·
COC(CNC(=O)c1cccc2c1C(=O)N(Cc1cccnc1)C2)OC,0%,0%,-1%,-4%,0%,-5%
CCCc1nc2ccc(NC(=O)c3cccs3)cc2c(=O)n1Cc1ccccc1Cl,11%,-1%,1%,-2%,1%[1.84 µM],2%
CC1CC(C)CN(c2ncnc3c2cnn3-c2ccc(Cl)cc2)C1 (stereo not drawn),2.1µM*,?,12%,2µM*,-81%,0.71µM*
COc1cc(C(=O)Nc2cccc(C(C)=O)c2)cc(OC)c1OC,-24%,1%,-1%,-2%,·,-3%
O=C(NCC1COc2ccccc2O1)c1ccc(NC(=O)c2ccco2)cc1 (stereo not drawn),1%,0%,0%,4%,23%,5%
CC(C)=CCC/C(C)=C/CC/C(C)=C/CSCC(=O)O,·,·,·,·,-7%,·
Clc1ccc(-c2nnc(-c3ccc(Br)o3)o2)c(Cl)c1,3µM*,9.2µM*,·,1.6µM*,?,?
Cc1c(C(=O)Nc2nc3ccccc3[nH]2)cccc1[N+](=O)[O-],15µM*,14%,-7%,19%,20µM*,?
O=C(CSc1ncc2c(n1)-c1ccccc1N(Cc1ccccc1)S2(=O)=O)Nc1ccccc1,1%,·,·,·,·,·
CCOc1ccc(-c2cc(C(=O)NCCCN3CCN(CC)CC3)c3ccccc3n2)cc1,8.5µM*,9%,·,15%,7%,17%
SMILES,FLuc modulator,ELG1 genotoxic,uPA surface inh,NPC1 promoter act,SMN2 splice enh,Rab9 prom act
CCOc1ccc(CNC(=O)c2cnc(SC)nc2C)cc1,5%,·,·,·,·,·
COc1ccc(/C=C2\SC(=O)N(CCC(=O)N3CCN(C)CC3)C2=O)cc1,19µM*,9%,?,24%,·,18%
COC(=O)c1c(NC(=O)c2nc(SCc3ccccc3C)ncc2Cl)sc2c1CCCC2,4%,·,·,·,20%,·
COc1ccc(OC)c(NC(=O)C2CCC(CNc3c(N4CCC(C)CC4)c(=O)c3=O)CC2)c1 (stereo not drawn),1%,27%,-28%,-5%,16µM*,-8%
CN(C)c1ccc(/C=N/Nc2nncc3ccccc23)cc1,0.43µM*,0.73µM*,-12%,0.32µM*,·,0.32µM*
CCNC(=O)N1C(=O)C2(OCCO2)c2ccccc21,3%,3%,3%,-2%,-6%,-10%
CC(C)(C)c1ccc(C(=O)Nc2ccc(-c3nc4cc(Cl)ccc4o3)cc2)cc1,-1%,·,·,·,-12%,·
CCCN1CCC(=O)N(CCSc2ccc(NC(C)=O)cc2)CC1,-1%,3%,-3%,1%,·,-3%
O=C(Nc1ccccc1C(=O)O)c1ccc2ccccc2n1,6µM*,?,-6%,?,?,?
COc1ccc(C(=O)Nc2cccc(-c3ccc(N4CCOCC4)nn3)c2)cc1,2.4µM*,2%,-9%,?,·,4µM*
O=C(N/N=C/c1ccc2c(c1)OCO2)c1ccc2c(c1)OCCO2,1.9µM*,?,-10%,?,11µM*,?
CN1CCN(Cc2c(O)ccc3cc(-c4ccccc4)c(=O)oc23)CC1,-7%,·,·,·,·,·
O=C(Nc1cccc(-c2nn[nH]n2)c1)c1ccc(Cl)s1,15µM*,1%,32%,-1%,·,5%
O=C(Nc1ccc(-c2nc3ccc(NC(=O)c4cccs4)cc3[nH]2)cc1)c1cccs1,-11%,13µM*,-5%,-5%,10µM*,-13%
COc1ccc(C2NC(=O)N(C)C3=C2C(=O)N(c2ccc(Br)cc2)C3)cc1 (stereo not drawn),-2%,·,·,·,·,·
O=c1[nH]c(-c2ccc(-c3cccc(Cl)c3)o2)nc2ccccc12,·,2.6µM*,-21%,·,·,·
Cc1[nH]n(-c2cccc(Cl)c2)c(=O)c1C=NCc1ccco1,1.5µM*,9.2µM*,2%,2µM*,13µM*,1.1µM*
CCc1ccc(NC(=O)c2cnccn2)cc1,5.4µM*,?,-9%,1.3µM*,·,1.3µM*
CSc1ncc2c(n1)-c1ccccc1N(Cc1ccc(Cl)cc1)S2(=O)=O,0%,·,·,·,·,·
CC(C)NC(=O)c1ccc2c3n(nc2c1)-c1ccccc1CO3,0.43µM*,?,0.79µM*,0.28µM*,·,?
